Values joined by “and” are separate entries in the source; they are usually repeats but may differ in a detail not shown here. Equal values may be shown once. Active and inactive are the calls of the source.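 The calls were made as follows, unless noted: active = thallium flux through the channel raised or lowered by more than 3 SD from vehicle-only wells, actives on both sides; inactive = the rest.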
Columns and labels:
[1] = stimulators of nuclear beta-catenin in C2C12, primary screen, imaging, WNT3A-conditioned medium, mouse C2C12, NPC library (AID 1117326; in the data active = nuclear beta-catenin stimulation mostly above about 4.2%, no sharp cut-off; inactive = mostly below about 10%); settings: stronger effect = higher value
[2] = stimulators of insulin release from INS-1E, primary screen, cell-based, 5 mM glucose, NPC library (AID 1117329;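 active = compound raises insulin release from rat beta cells at 5 mM glucose, no numeric limit stated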); settings: rat INS-1E insulin secretion, at 10 µM, stronger effect = higher value
[3] = growth inhibition of GSK3B-pretreated HCT116 cells – cell-based, CellTiter-Glo, 0.2 to 20 µM (AID 1117336;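 active = compounds lowering colon cancer cell viability after pretreatment blocking the GSK3B kinase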); settings: HCT116 viability after GSK3B inhibitor, at 20 µM, stronger effect = higher value
[4] = inhibition of endothelial tube formation, primary screen, imaging, VEGF stimulated, CD31 staining, tube area, NPC library (AID 1117340;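 active = compound that reduces growth-factor-driven endothelial tube area in a mixed cell culture, no cutoff stated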); settings: VEGF-stimulated ADSC/ECFC co-culture, at 10 µM, stronger effect = higher value
[5] = glucagon-like peptide 1 release enhancers, primary assay, NCI-H716 cell line, NPC library (AID 1117341;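 active = compound raises GLP1 secretion from the human gut endocrine cells, with no numeric limit stated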); settings: NCI-H716 cells, at 10 µM, stronger effect = higher value
[6] = HCT116 colon cancer cell growth inhibition, primary screen, CellTiter-Glo luminescence, NPC library (AID 1117342;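 active = compounds that lower survival of HCT116 colon cancer cells in the luminescence readout, no numeric limit stated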); settings: at 20 µM (top of the series)
[7] = CellTiter-Glo luminescent readout of SW480 viability loss, NPC library primary (AID 1117343;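 active = compounds that lower viability of the colon cancer cells in the luminescence readout, with no numeric limit stated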); settings: CellTiter-Glo luminescence; at 20 µM (top of the series)
[8] = decreased DLD-1 cellular survival, CellTiter-Glo luminescent readout, NPC compound collection, primary HTS (AID 1117346;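 active = compounds that lower survival of DLD-1 colon cancer cells in the luminescence readout, no cutoff given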); settings: DLD-1 viability, CellTiter-Glo luminescence; at 20 µM (top of the series)
[9] = target: 6-phosphogluconate dehydrogenase, decarboxylating (Homo sapiens) (UniProt P52209); assay: 6PGD enzyme inhibitors, primary screen, biochemical, human, recombinant enzyme, NADPH absorbance (AID 1159550;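 active = at least 20% inhibition of 6-phosphogluconate dehydrogenase activity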); settings: recombinant 6PGD, NADPH absorbance 341 nm; at 10 µM; stronger effect = higher value
[10] = differential killing of epithelial or mesenchymal cells, primary screen, imaging, PC-3E GFP, TEM4-18 mCherry, co-culture (AID 1345086;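 active = compounds killing one labelled cell type while sparing the other, by normalised counts and ratio limits, not self-fluorescent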;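 as to all read-outs here: cells exposed to compound for 72 h before imaging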;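 as to red/green cell ratio (normalised): normalised mesenchymal count divided by normalised epithelial count so high means epithelial killing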); settings: imaging cell counts, at 1 µM; for red/green cell ratio (normalised): actives lie on both sides, counts scaled to control wells, 1 = unselective
[11] = survival rescue of mitochondrial mutant cells in low glucose, primary screen, MELAS cybrids, Rieske KO mouse fibroblasts, CellTiter-Glo (AID 1508586;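 active = mean z-score across replicates of 1.96 or higher in either the MELAS or the Rieske mutant cell line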;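 also: z relative to plate mean and SD of compound and empty wells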)
F380Y = assay: modulators of BK channel variants, profiling panel, selectivity assay, cell-based, U2OS BacMam, thallium flux, beta subunits (AID 1259406); settings: at 30 µM;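 also: initial slope of Thallos dye fluorescence rise after thallium is added; log ratio against the mean of 0.3% DMSO vehicle wells on the same plate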
F380Y/beta1 = assay: as above; settings: at 30 µM
F380Y/beta2Delta = assay: as above; settings: at 30 µM
F380Y/beta4 = assay: as above; settings: at 30 µM
[12] = target: Calcium-activated potassium channel subunit alpha-1 (Homo sapiens) + Leucine-rich repeat-containing protein 26 (Homo sapiens) (UniProt Q12791+Q2I0M4); assay: as above; settings: F380Y/Slo1WT/gamma1, at 30 µM
R275C = assay: as above; settings: at 30 µM
R275C/beta1 = assay: as above; settings: at 30 µM
[13] = sensitizers of A549 cells to miR-34 induction, primary screen, imaging, A549 dox-inducible miR-34, nuclei and caspase counts (AID 1347080;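 active = compounds whose cell count with miR-34 switched on is under 0.7 times the count with it off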); settings: A549 miR-34 inducible, Hoechst nuclei count, 48 h
[14] = measured here: epithelial PC-3E GFP cell survival
[15] = measured here: mesenchymal TEM4-18 mCherry cell survival
[16] = MELAS cybrid survival, CellTiter-Glo 48 h, stronger effect = higher value
[17] = Rieske KO mouse fibroblast survival, CellTiter-Glo 72 h
[18] = stronger effect = lower value, cell number ratio, induced over uninduced
[19] = measured here: relative caspase fold change +Dox/-Dox
[20] = measured here: total cells with miR-34 induction, stronger effect = lower value
[21] = measured here: total cells without miR-34 induction

Sequence of 6-phosphogluconate dehydrogenase, decarboxylating (Homo sapiens) (P52209 whole entry, looked up): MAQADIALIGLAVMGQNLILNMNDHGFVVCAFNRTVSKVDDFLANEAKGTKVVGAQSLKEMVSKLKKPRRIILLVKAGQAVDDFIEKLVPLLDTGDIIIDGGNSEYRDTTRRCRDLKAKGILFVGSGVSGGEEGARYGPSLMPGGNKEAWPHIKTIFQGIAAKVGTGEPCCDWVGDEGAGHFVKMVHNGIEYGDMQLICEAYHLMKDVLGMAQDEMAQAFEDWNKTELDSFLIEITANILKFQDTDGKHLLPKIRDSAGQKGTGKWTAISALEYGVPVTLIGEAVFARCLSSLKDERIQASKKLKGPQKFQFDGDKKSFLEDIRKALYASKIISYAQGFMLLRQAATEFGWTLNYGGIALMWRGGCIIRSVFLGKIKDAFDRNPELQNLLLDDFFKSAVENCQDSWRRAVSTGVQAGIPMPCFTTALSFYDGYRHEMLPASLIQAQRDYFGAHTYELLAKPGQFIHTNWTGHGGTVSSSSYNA
Sequence of Calcium-activated potassium channel subunit alpha-1 (Homo sapiens) + Leucine-rich repeat-containing protein 26 (Homo sapiens) (Q2I0M4 whole entry, looked up, one chain of several): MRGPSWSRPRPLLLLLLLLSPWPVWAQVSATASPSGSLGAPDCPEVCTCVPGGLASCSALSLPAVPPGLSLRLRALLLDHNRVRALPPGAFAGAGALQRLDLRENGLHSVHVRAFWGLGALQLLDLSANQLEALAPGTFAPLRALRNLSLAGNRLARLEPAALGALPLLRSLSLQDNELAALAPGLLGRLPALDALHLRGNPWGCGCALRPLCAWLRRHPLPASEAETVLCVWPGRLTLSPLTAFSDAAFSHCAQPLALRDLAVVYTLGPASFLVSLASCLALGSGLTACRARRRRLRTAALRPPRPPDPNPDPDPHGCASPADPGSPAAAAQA

NS(=O)(=O)c1cc2c(cc1Cl)NC=NS2(=O)=O
0.45: normalised cell number [10, 15]
inactive: nuclear beta-catenin stimulation ([1]; at 10 µM) -0.3% | insulin secretion stimulation [2] -0.7% | viability decrease [3] -4.3% | tube area decrease [4] 3.2% | GLP1 secretion stimulation [5] 1.5% | inhibition of viability [6] -1.55% | viability decrease (inhibition) [7] 5.5% | viability decrease (inhibition) [8] -6.2% | inhibition [9] 11.5% | red/green cell ratio (normalised) [10] 1.16 | z-score [11, 16] -0.0786 and 0.00114 | log fold change Tl+ flux (F380Y) 0.0512 | log fold change Tl+ flux (F380Y/beta1) 0.0165 | log fold change Tl+ flux (F380Y/beta2Delta) -0.00499 | log fold change Tl+ flux (F380Y/beta4) -2.4e-05 | log fold change Tl+ flux [12] 0.00339 | log fold change Tl+ flux (R275C) 0.0234 | log fold change Tl+ flux (R275C/beta1) 0.0235
0.72 and -0.309: z-score [11, 17]
3%: nuclear beta-catenin stimulation ([1]; stimulation, at 2 µM)
0.39: normalised cell number [10, 14]

CCc1cccc2c3c([nH]c12)C(CC)(CC(=O)O)OCC3 (configuration not stated)
-0.359: z-score [11, 17]
1.03: normalised cell number [10, 15]
0.3%: nuclear beta-catenin stimulation ([1]; stimulation, at 2 µM)
0.9: normalised cell number [10, 14]
inactive: nuclear beta-catenin stimulation ([1]; at 10 µM) 0.9% | insulin secretion stimulation [2] -0.3% | viability decrease [3] -31.2% | tube area decrease [4] -16.6% | GLP1 secretion stimulation [5] -0.9% | inhibition of viability [6] 1.5% | viability decrease (inhibition) [7] -4.5% | viability decrease (inhibition) [8] -11.6% | inhibition [9] -23.2% | red/green cell ratio (normalised) [10] 1.13 | z-score [11, 16] -0.968 | log fold change Tl+ flux (F380Y) 0.0338 | log fold change Tl+ flux (F380Y/beta1) 0.0385 | log fold change Tl+ flux (F380Y/beta2Delta) -0.0224 | log fold change Tl+ flux (F380Y/beta4) -0.00239 | log fold change Tl+ flux [12] 0.00932 | log fold change Tl+ flux (R275C) 0.0181
active: log fold change Tl+ flux (R275C/beta1) 0.127

Cc1onc(-c2c(Cl)cccc2Cl)c1C(=O)N[C@@H]1C(=O)N2[C@@H]1SC(C)(C)[C@@H]2C(=O)O
10400 and 7750 and 11800: cell count [13, 20]
inactive: nuclear beta-catenin stimulation ([1]; at 10 µM) 1.5% | insulin secretion stimulation [2] 1.5% | viability decrease [3] -15.4% | tube area decrease [4] 1.6% | GLP1 secretion stimulation [5] 0% | inhibition of viability [6] -4.23% | viability decrease (inhibition) [7] 18.3% | viability decrease (inhibition) [8] -11.8% | inhibition [9] -8.13% | red/green cell ratio (normalised) [10] 1.32 | fold change [13, 18] 0.978 and 0.899 and 0.89 | z-score [11, 16] 0.18 | log fold change Tl+ flux (F380Y) 0.01 | log fold change Tl+ flux (F380Y/beta1) -0.0941 | log fold change Tl+ flux (F380Y/beta2Delta) -0.00879 | log fold change Tl+ flux (F380Y/beta4) 0.00974 | log fold change Tl+ flux [12] 0.0705 | log fold change Tl+ flux (R275C) -0.0255 | log fold change Tl+ flux (R275C/beta1) 4.8e-05
1.67: normalised cell number [10, 15]
10700 and 8620 and 13200: cell count [13, 21]
0.0231: z-score [11, 17]
1.26: normalised cell number [10, 14]
0.333 and 1.39 and 0.886: fold change [13, 19]
1.3%: nuclear beta-catenin stimulation ([1]; stimulation, at 2 µM)

NS(=O)(=O)c1cc2c(cc1C(F)(F)F)NCNS2(=O)=O
0.185: z-score [11, 17]
1.02: normalised cell number [10, 15]
0.95: normalised cell number [10, 14]
10900 and 9840 and 13200: cell count [13, 21]
10100 and 9100 and 10600: cell count [13, 20]
inactive: nuclear beta-catenin stimulation ([1]; at 10 µM) -1% | insulin secretion stimulation [2] -0.5% | viability decrease [3] -8.5% | tube area decrease [4] -8.6% | GLP1 secretion stimulation [5] 0.4% | inhibition of viability [6] -2% | viability decrease (inhibition) [7] 10.4% | viability decrease (inhibition) [8] -13.4% | inhibition [9] -4.61% | red/green cell ratio (normalised) [10] 1.07 | fold change [13, 18] 0.934 and 0.925 and 0.803 | z-score [11, 16] 0.119 | log fold change Tl+ flux (F380Y) -0.0227 | log fold change Tl+ flux (F380Y/beta1) 0.0232 | log fold change Tl+ flux (F380Y/beta2Delta) 0.0255 | log fold change Tl+ flux (F380Y/beta4) 0.0329 | log fold change Tl+ flux [12] -0.0239 | log fold change Tl+ flux (R275C) -0.0328 | log fold change Tl+ flux (R275C/beta1) -0.0725
1%: nuclear beta-catenin stimulation ([1]; stimulation, at 2 µM)
2.9 and 1.27 and 0.875: fold change [13, 19]

Nc1nc(N)c2nc(-c3ccccc3)c(N)nc2n1
-0.161 and 0.254: z-score [11, 17]
4.7%: nuclear beta-catenin stimulation ([1]; stimulation, at 2 µM)
1.25: normalised cell number [10, 15]
active: viability decrease [3] 91.2% | inhibition of viability [6] 83% | viability decrease (inhibition) [7] 75.8%
inactive: nuclear beta-catenin stimulation ([1]; at 10 µM) 17.3% | insulin secretion stimulation [2] -0.7% | tube area decrease [4] 10.4% | GLP1 secretion stimulation [5] 2.6% | viability decrease (inhibition) [8] 0.75% | inhibition [9] 13.3% | red/green cell ratio (normalised) [10] 1.25 | z-score [11, 16] -0.205 and 1.1 | log fold change Tl+ flux (F380Y) 0.00573 | log fold change Tl+ flux (F380Y/beta1) -0.0403 | log fold change Tl+ flux (F380Y/beta2Delta) 0.0397 | log fold change Tl+ flux (F380Y/beta4) -0.00497 | log fold change Tl+ flux [12] 0.00721 | log fold change Tl+ flux (R275C) -0.00764 | log fold change Tl+ flux (R275C/beta1) -0.0258
1: normalised cell number [10, 14]

C[C@H](CS)C(=O)N1CCC[C@H]1C(=O)O
1.01: normalised cell number [10, 14]
-0.06 and -1.18: z-score [11, 17]
0.9%: nuclear beta-catenin stimulation ([1]; stimulation, at 2 µM)
1.1: normalised cell number [10, 15]
inactive: nuclear beta-catenin stimulation ([1]; at 10 µM) 0.8% | insulin secretion stimulation [2] -2.3% | viability decrease [3] -11.6% | tube area decrease [4] 12.5% | GLP1 secretion stimulation [5] 2.3% | inhibition of viability [6] -2.6% | viability decrease (inhibition) [7] 27.6% | viability decrease (inhibition) [8] -2.15% | inhibition [9] -3.72% | red/green cell ratio (normalised) [10] 1.1 | z-score [11, 16] -0.272 and -0.072 | log fold change Tl+ flux (F380Y) -0.0244 | log fold change Tl+ flux (F380Y/beta1) -0.0696 | log fold change Tl+ flux (F380Y/beta2Delta) 0.00669 | log fold change Tl+ flux (F380Y/beta4) 0.0146 | log fold change Tl+ flux [12] 0.0254 | log fold change Tl+ flux (R275C) 0.0445 | log fold change Tl+ flux (R275C/beta1) -0.0207

O=C(CCCN1CC=C(n2c(=O)[nH]c3ccccc32)CC1)c1ccc(F)cc1
active: log fold change Tl+ flux (R275C/beta1) 0.0837
0.9: normalised cell number [10, 15]
inactive: nuclear beta-catenin stimulation ([1]; at 10 µM) 1% | insulin secretion stimulation [2] 2.7% | viability decrease [3] -5.9% | tube area decrease [4] 16.2% | GLP1 secretion stimulation [5] -0.5% | inhibition of viability [6] 28.5% | viability decrease (inhibition) [7] 10.4% | viability decrease (inhibition) [8] 3.7% | inhibition [9] 12.8% | red/green cell ratio (normalised) [10] 0.96 | z-score [11, 16] -0.163 and 0.567 | log fold change Tl+ flux (F380Y) 0.0359 | log fold change Tl+ flux (F380Y/beta1) -0.0432 | log fold change Tl+ flux (F380Y/beta2Delta) 0.058 | log fold change Tl+ flux (F380Y/beta4) 0.0551 | log fold change Tl+ flux [12] -0.0307 | log fold change Tl+ flux (R275C) 0.0212
0.94: normalised cell number [10, 14]
-0.119 and 0.175: z-score [11, 17]
0.3%: nuclear beta-catenin stimulation ([1]; stimulation, at 2 µM)

From PubChem BioAssay
